FBA Mtb inh: inhibitors of M. tuberculosis fructose-bisphosphate aldolase; purified M. tuberculosis FBA, fluorescence read-out; inhibition, % at 1 µM; actives 2.3% (n = 360,000); in the data active = inhibition above about 27%;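 note: 0% = vehicle and 100% = reference inhibitor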
Target sequence (P9WQA3 whole entry, looked up): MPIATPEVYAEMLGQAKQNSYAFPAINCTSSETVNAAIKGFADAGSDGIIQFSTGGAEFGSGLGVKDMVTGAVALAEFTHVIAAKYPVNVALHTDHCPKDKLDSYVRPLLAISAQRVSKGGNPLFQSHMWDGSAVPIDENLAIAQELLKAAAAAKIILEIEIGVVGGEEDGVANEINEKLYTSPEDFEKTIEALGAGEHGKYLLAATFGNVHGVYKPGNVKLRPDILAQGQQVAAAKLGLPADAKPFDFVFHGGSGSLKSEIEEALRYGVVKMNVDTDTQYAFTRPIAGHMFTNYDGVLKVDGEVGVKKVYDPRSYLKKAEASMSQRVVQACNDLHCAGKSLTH
FadD28 binding: inhibitors of Mycobacterium tuberculosis FadD28 bisubstrate binding; FadD28 bisubstrate probe binding, fluorescence polarization; inhibition, % at 12.5 µM; actives 0.22% (n = 360,000); in the data active = inhibition above about 8.5%, passing the limit was not always enough; inconclusive = no clear call, values can overlap the other calls
Mtb BioA inh: BioA (M. tuberculosis) enzyme inhibition | inhibition, % at 9.99 µM | purified M. tuberculosis BioA enzyme, plate reader | actives 0.096% (n = 360,000); in the data active = inhibition above about 40%; inconclusive = no clear call, values can overlap the other calls
GDH-TPI inh: counter-screen for M. tuberculosis FBA inhibitors: GDH-TPI coupled enzymes. AID 588335. GDH-TPI coupled enzyme counterscreen, NADH absorbance. inhibition, % at 4.8 µM. actives 1.2% (n = 360,000); in the data active = inhibition above about 30%;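 note: 0% = DMSO wells and 100% = wells lacking the enzyme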
SARS 3CLpro inh: SARS-CoV 3CLpro protease inhibition | recombinant SARS-CoV 3CLpro, quenched FRET peptide cleavage | P0C6X7 | inhibition, % at 6 µM | AID 1706 | actives 0.14% (n = 290,000); in the data active = inhibition above about 12%
Active calls of the source: *; ? = inconclusive; . = no result shown; + = active, no number; ! = a repeat was not active. Shown are actives, neighbours in structure and some others; about 3.1% of the full set was active somewhere.

SMILES	FBA Mtb inh	FadD28 binding	Mtb BioA inh	GDH-TPI inh	SARS 3CLpro inh
CCNC(=O)/C(C#N)=C/c1c(N2CCCCCC2)nc2ccccn2c1=O	135*	-1	1	19	-2
C[C@H]1CN([C@@H](C)CO)C(=O)Cc2cc(NC(=O)Nc3ccc4c(c3)OCO4)ccc2O[C@H]1CN(C)S(=O)(=O)c1cn(C)cn1	.	.	0	.	.
O=[N+]([O-])c1ccc(N2CCOCC2)c(S(=O)(=O)N2CCOCC2)c1	2	0	0	8	0
Nc1nc(=S)c2ncn(C3CCCCC3)c2[nH]1	5	.	-1	31*	.
CCc1ccc(NC(=O)C(CC)Sc2nc3ccsc3c(=O)n2CCC(=O)O)cc1 (configuration not stated)	-1	-19	0	3	3
COc1cccc(/C=C2\Oc3cc(OCC(=O)N4CCC[C@H]4C(=O)O)ccc3C2=O)c1	1	-4	0	36*	5
COc1ccccc1-c1coc2c(CN3CCN(C)CC3)c(O)ccc2c1=O	132*	-2	2	22	7
O=C(CN1C(=O)/C(=C/c2ccco2)SC1=S)Nc1ccc(C(=O)O)c(O)c1	-3	23*	3	17	1
COc1cc(-c2cc(C(=O)Nc3ccc(N4CCOCC4)cc3)c3ccccc3n2)cc(OC)c1OC	-2	-2	0	42*	1
CN(C)CCCNc1oc(-c2ccccc2)nc1C#N	131*	1	0	6	-4
COc1cccc(/C=N/Nc2cc(Cl)nc(C)n2)c1O	5	-3	.	8	-6
CCOc1ccc(C(=O)NCc2ccco2)cc1OCC	2	-2	-3	4	4
C[C@H](CO)N1C[C@H](C)[C@H](CN(C)Cc2ccccc2)Oc2cc(C3=CCCC3)ccc2S1(=O)=O	.	.	-3	.	.
C[C@H](CO)N1C[C@H](C)[C@@H](CN(C)C(=O)C2CCC2)Oc2ncc(-c3cccnc3)cc2C1=O	.	.	-1	.	.
O=C(N/N=C/C(Br)=C/c1ccccc1)C(O)c1ccccc1 (configuration not stated)	0	-3	2	43*	-5
CCc1cc2c(CN3CCN(C)CC3)cc(=O)oc2cc1O	+	-1	.	11	4
Fc1cccc(-c2cc3nc4c(c(N5CCC6(CC5)OCCO6)n3n2)CCCC4)c1	3	-2	.	5	-3
COCC(=O)N(C)C[C@@H]1Oc2cc(C#C[C@@H](C)O)ccc2S(=O)(=O)N([C@H](C)CO)C[C@H]1C	.	.	-1	.	.
CCOC(=O)N1CCC(NC(=O)c2ccc3c(c2)N(C)CCS3)CC1	114*	-2	-1	16	-5
CCCc1cc(=O)oc2c3c(cc(OCC(=O)N[C@@H](CSC)C(=O)O)c12)OC(C)(C)CC3	+	-1	-1	20	0
Cc1c(OCC(=O)N2CCC(C(N)=O)CC2)ccc2c3c(c(=O)oc12)CCCC3	18	-4	0	10	4
O=S1(=O)N=C(N/N=C/C=C/c2ccccc2)c2ccccc21	2	0	0	40*	4
Cc1nc(-c2cccc(NC(=O)c3cccs3)c2)cs1	-11	-5	4	13	-5
CCCCn1c(=NC(=O)c2ccco2)c(C(=O)OCC)cc2c(=O)n3ccccc3nc21	197*	-1	-1	8	-1
CN1CCC2(CC1)NC(=O)c1ccccc1N2	.	.	.	.	2
SMILES	FBA Mtb inh	FadD28 binding	Mtb BioA inh	GDH-TPI inh	SARS 3CLpro inh
O=C1NC(=S)S/C1=C\c1ccc(SCc2ccco2)o1	-5	45*	4	15	0
Cc1ccc(S(=O)(=O)Nc2ccc3c(c2)C(=O)N(C)[C@H]2CC[C@@H](CC(=O)O)O[C@@H]2CO3)cc1	.	.	2	.	.
O=C(NNC(=O)C1[C@H]2CCCC[C@@H]12)c1ccc(=O)oc1 (some centres not stated)	14	1	-1	39*	11
O=C(NCCCn1ccnc1)/C(=C/c1ccc(Cl)cc1)NC(=O)c1ccccc1	1	.	.	-5	-1
CNC(=S)N(CCO)Cc1cc2cc3c(cc2[nH]c1=O)OCO3	33*	0	-1	21	-4
Cc1ccc(-n2c(O)c(/C=N/n3cnnc3)c3ccccc3c2=O)cc1	5	1	-1	11	2
S=C(N/N=C/c1ccccc1Cl)Nc1ccccc1	1	-1	0	29	5
CC1=CN2C(=NC(=O)CC2(C)C(=O)N(CC(=O)NC2CCCC2)c2ccccc2C)C=C1 (configuration not stated)	147*	-5	.	-4	-4
O=C(Nc1ccc2nc(-c3ccccc3)[nH]c2c1)c1ccco1	10	-8	26	13	-2
COc1ccc(/C=C2\SC(N)=NC2=O)cc1Br	-7	-11	0	31*	5
O=c1oc2c(O)c(O)cc3c(=O)oc4c(O)c(O)cc1c4c23	0	14*	5	14	-5
CCOC(=O)C1CCCN(c2ccc([N+](=O)[O-])c3nonc23)C1 (configuration not stated)	-8	47*	.	12	-12
COc1ccc(C2CC(c3cccc(Cl)c3)=NN2c2ccc(S(N)(=O)=O)cc2)cc1 (configuration not stated)	141*	0	1	19	.
CCOC(=O)N1CCN(C(=O)CCSc2ccccc2)CC1	123*	-1	0	-2	0
CCOC(=O)/C(C#N)=C/Nc1ccccc1OC	-13	-2	1	44*	1
Nc1ccc(C(=O)O)c(O)c1	-4	16*!	-1	3	2
Cc1nn(C)c(C)c1-c1c(C#N)c(N)nc2c1CCCCCC2	46*	0	0	16	5
O=C(C[C@@H]1CC[C@@H](NC(=O)Nc2cc(F)ccc2F)[C@@H](CO)O1)Nc1ccccc1	.	.	-1	.	.
CC(C)(C)c1ccc(C(=O)Nc2nnc(SCC(=O)NCC3CCCO3)s2)cc1 (configuration not stated)	0	-3	-1	-6	0
CCOc1ccc(-c2nc(C#N)c(NCC3CCCO3)o2)cc1 (configuration not stated)	177*	0	0	22	1
O=c1nc(/C=C/c2ccc(Cl)cc2Cl)cc(C(F)(F)F)[nH]1	2	-1	-2	41*	-2
C[C@H](CO)N1C[C@H](C)[C@H](CN(C)C(=O)C2CCOCC2)Oc2ncc(C#Cc3cccc(F)c3)cc2C1=O	.	.	0	.	.
O=S(=O)(N[C@H]1CC[C@@H](CCn2cc(C3(O)CCCC3)nn2)O[C@@H]1CO)c1ccccc1	.	.	-5	.	.
CCOC(=O)c1c(C)[nH]c(C(=O)N/N=C/c2ccc(Br)cc2)c1C	-1	-4	.	17	0
